Reference: ChEMBL document CHEMBL3433997, “St. Jude Leishmania screening dataset” (2016)

Columns and labels:
Assay type in all cases: functional
[1] = target: Solute carrier family 2, facilitated glucose transporter member 1 (Homo sapiens) (UniProt P11166); experiment: ST_JUDE_LEISH: Cytotoxicity at 2uM final concentration against transgenic Leishmania Mexicana promastigotes LmGLUT1 that are glucose transport deficient and complemented with the human glucose transporter GLUT1. Activity is measured by DNA content using SYBR green in vitro
Sequence of Solute carrier family 2, facilitated glucose transporter member 1 (Homo sapiens) (P11166 whole entry): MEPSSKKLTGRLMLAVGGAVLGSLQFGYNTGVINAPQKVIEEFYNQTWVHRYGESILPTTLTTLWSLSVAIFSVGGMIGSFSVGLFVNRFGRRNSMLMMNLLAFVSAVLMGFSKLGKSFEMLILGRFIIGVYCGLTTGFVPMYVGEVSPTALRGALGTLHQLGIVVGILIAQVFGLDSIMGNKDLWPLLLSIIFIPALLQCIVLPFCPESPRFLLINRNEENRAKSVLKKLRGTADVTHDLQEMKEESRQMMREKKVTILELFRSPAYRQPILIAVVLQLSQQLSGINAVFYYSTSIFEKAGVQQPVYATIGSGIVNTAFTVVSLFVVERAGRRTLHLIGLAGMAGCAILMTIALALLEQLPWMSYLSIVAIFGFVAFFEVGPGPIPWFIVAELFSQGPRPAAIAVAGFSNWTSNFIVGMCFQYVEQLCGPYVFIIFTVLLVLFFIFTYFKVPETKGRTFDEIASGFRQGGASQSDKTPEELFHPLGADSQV

[2] = target: Hexose transporter 1 (Plasmodium falciparum) (UniProt O97467); experiment: ST_JUDE_LEISH: Cytotoxicity at 2uM final concentration against transgenic Leishmania Mexicana promastigotes LmPfHT that are glucose transport deficient and complemented with the Plasmodium falciparum hexose transporter. Activity is measured by DNA content using SYBR green in vitro
[3] = target: Glucose transporter (Leishmania mexicana) (UniProt O61059); experiment: ST_JUDE_LEISH: Cytotoxicity at 2uM final concentration against transgenic Leishmania Mexicana promastigotes LmGT2 that are glucose transport deficient and complemented with the L. Mexicana glucose transporter 2. Activity is measured by DNA content using SYBR green in vitro

Compound | inhibition [1] [%] | inhibition [2] [%] | inhibition [3] [%]
CN(C)c1ccc(-c2ccc(C(=O)NC3CCN(Cc4ccc(C(C)(C)C)cc4)CC3)s2)cc1 | 2.66 | 1.51 | -2.12
CCOc1c(C)cc(C(F)(F)F)cc1CNCCCNc1cc(=O)c2ccccc2[nH]1 | 5.27 | 5.03 | 5.79
CCCCCCCN1CC[C@@H](CCCc2ccnc3ccc(OCCN4CCOCC4)cc23)[C@@H](CC)C1 | 10.6 | 7.56 | 9.34
CCOC(=O)c1ccc(N=C2SC(=Cc3cc(Br)ccc3O)C(=O)N2C)cc1 | 3.33 | 1.81 | 3.81
Oc1ccc(-c2ccccc2)cc1CNC1CCCCC1 | 2.86 | 0.92 | 2.38
O=S(=O)(NCCN1CCCC1)c1ccc(-c2ccc(CNC3Cc4ccccc4C3)cc2)cc1 | 2.13 | 0.85 | -2.78
c1ccc(Oc2ccc(Nc3ccnc4cc(-c5cccc(CNCCN6CCOCC6)c5)ccc34)cc2)cc1 | -0.34 | -0.08 | 1.68
Cc1cccc(CN2CCC(C(=O)Nc3ccc(-c4nc5ccccc5[nH]4)cc3)CC2)n1 | 2.6 | 2.69 | 3.71
COC(=O)Cn1c(C2CCN(CC3CCC(NC(=O)/C=C/c4ccc(Cl)c(Cl)c4)CC3)CC2)nc2ccccc21 (centres undefined) | 1.86 | 0.18 | 2.43
O=C(NCCCCN1CCC(c2ccc3c(c2OCCOCCO)CCCC3)CC1)c1ccc(-c2ccc(C(F)(F)F)cc2)cc1 | 0.77 | 2.47 | 0.76
O=C(C=Cc1ccc(Cl)c(Cl)c1)NCCCCCN1CCC(CCNC(=O)/C=C/c2ccccc2)CC1 | 0.55 | 0.26 | 3.1
O=C(Nc1ccsc1)Nc1cccc(-c2cccc(-c3nc4cc(F)ccc4[nH]3)c2)c1 | 2.33 | 2.8 | -5.19
O=C1OC2(CCN(Cc3cccc(-c4ncc[nH]4)c3)CC2)CN1CCNCc1ccccc1 | 1.81 | 1.4 | -0.76
Cc1cc(N2CCCC2)nc(Nc2ccc(NC(=O)C3CCCC3)cc2)n1 | -0.76 | 1.16 | 0.83
CC(C)C[C@H](Nc1ccnc(NCC2CCCCC2)n1)C(=O)NCCOc1ccccc1 | 2.57 | 3.02 | 2.47
COc1ccccc1CCCON1C(=N)N=C(N)NC1(C)C | 5.24 | 5.03 | 4.51
CC(C)CCN1CCC(Oc2ccc(NC(=O)c3cccs3)cc2Cl)C1 (centres undefined) | 10.2 | 11.8 | 9.02
CCOc1c(CCNCCCCNCCc2ccc3ccccc3c2OCC)ccc2ccccc12 | 111 | 112 | 111
CN(CCN)Cc1cccc(-c2cccc(-c3nc4cc(F)ccc4[nH]3)c2)c1 | 1.11 | 1.79 | -1.76
CN1CCN(CC(O)CNC(=O)Nc2ccc(Cl)cc2)CC1 (centres undefined) | 5.3 | 5.03 | 2.94
Cc1sc2nc(CN3CCCC3)nc(-n3c(NCCO)nc4ccccc43)c2c1C | 4.18 | 5.54 | 5.9
CCN(CC)CCOc1ccc(C(O)(C#CC(O)(c2ccccc2)c2ccc(OCCN(CC)CC)cc2)c2ccccc2)cc1 (centres undefined) | -1.1 | -2.58 | 1.94
CC1=C(C(=O)Nc2cc3cn[nH]c3cc2F)C(c2ccc(Cl)c(NS(C)(=O)=O)c2)CC(=O)N1 (centres undefined) | -2.07 | -0.1 | -2.27
CCCc1ccccc1OCC(O)CN(C1CCCC1)C1CCCC1 (centres undefined) | 6.36 | 6.68 | 5.96
CCc1cc2c(Sc3nc4ccccc4[nH]3)ncnc2s1 | 0.94 | 0.97 | -0.12

Compound | inhibition [1] [%] | inhibition [2] [%] | inhibition [3] [%]
CC(c1cccc(S(=O)(=O)NCc2cccc(C(F)(F)F)c2)c1)N1CCC(N2CCCCC2)CC1 (centres undefined) | 6.15 | 7.23 | 7.91
CCc1cn2c3c(cc(C(=O)N[C@@H](Cc4ccccc4)[C@H](O)CNC4CCOCC4)cc13)N(C)S(=O)(=O)C2 | 0.25 | 1.65 | -0.23
O=C(NCCc1ccccc1)N(Cc1cccc(-c2ccc(CNCCc3ccccc3)cc2)c1)C1CCN(Cc2ccccc2)CC1 | 0.95 | -0.75 | 0.12
COc1ccc2c(NN=Cc3ccccn3)ccnc2c1 | 13.7 | 11.8 | 11.3
O=C(Nc1ccccc1)c1c[nH]cn1 | 0.43 | 2.14 | -0.23
COc1ccc(NC(=O)[C@H](CC(C)C)Nc2ccnc(NCCc3ccc(F)cc3)n2)cc1 | 1.22 | 1.43 | 1.38
COc1cc(Cc2cnc(N)nc2N)c2c(c1OC)OC(C)(C)C=C2 | 4.17 | 5.13 | 4.87
N#Cc1ccc(N2CCN(Cc3cccc(-c4cccc(-c5nc6cc(F)ccc6[nH]5)c4)c3)CC2)nc1 | 3.5 | 5.99 | 3.65
CCCCCCn1c2c(c(=N)c3c1CCC3)CCC2 | 86.4 | 85.9 | 83.1
O=C(O)CCCN1CCCC(=C(c2ccccc2)c2ccccc2)C1 | 3.04 | 3.64 | 4.81
O=C(NCCCN1CCC(NC(=O)c2ccc(-c3cccnc3)cc2)CC1)c1ccc(Cl)c(Cl)c1 | 2.51 | 1.38 | 1.63
O=C(Nc1cccc(C(F)(F)F)c1)NC1CCN(c2ccnc3cc(Cl)ccc23)C1 (centres undefined) | -0.97 | -2.13 | 0.93
CN(c1ccc(F)cc1)S(=O)(=O)c1ccc(Cl)c(C(=O)Nc2cccc(C#N)c2)c1 | 4.24 | 3.52 | 3.65
COc1ccc2nc(-c3cc(-c4ccc(NC(C)=O)cc4)cnc3N)[nH]c2c1 | 3.72 | 4.61 | 2.87
O=C(Nc1cccc(CN2CCCN(Cc3cccc(O)c3)CC2)c1)c1ccc(Cl)c(Cl)c1 | 13.9 | 12.1 | 13.8
CC(C)CNCc1cccc(-c2cccc(CNc3ccc4ncccc4c3)c2)c1 | 2.92 | 1.32 | 2.08
C[C@H](NC(=O)c1c(CN2CCN(C(=O)C(C)(C)C)CC2)c(-c2cccs2)nc2ccccc12)C1CCCCC1 | 6.07 | 5.13 | 2.24
CC1CCN(CC[C@H]2CCCN2S(=O)(=O)c2cccc(NC(=O)c3ccc(-c4ccccc4)cc3)c2)CC1 | 3.61 | 1.72 | -0.42
CCCC(C)NC(=O)[C@H](Cc1ccccc1)NC(=O)c1ccc(O)c(-c2ccc(OC)cc2)c1 (some centres undefined) | 4.38 | 3.09 | 3.9
CC(=O)Nc1ccc2[nH]cc(C3CCN(CC4CCC(NC(=O)/C=C/c5ccc(Cl)c(Cl)c5)CC4)CC3)c2n1 (centres undefined) | -0.73 | 0.9 | -2.32
CC(C)(CNC(=O)[C@H]1CCCN1)c1nc(-c2ccc(Cl)c(O)c2)c(-c2ccncc2)[nH]1 | 8.17 | 8.03 | 8.28
CC(C)NCC(O)COc1ccc(Cc2ccc(OCC(O)CNC(C)C)cc2)cc1 (centres undefined) | -0.23 | 0.19 | -0.55
N=c1c2c(n(Cc3ccccc3)c3c1CCC3)CCCC2 | 26.6 | 28.1 | 7.1
N=C(N)NN=CC(=O)Nc1ccc(Cl)c(C(F)(F)F)c1 | 8.87 | 7.04 | 9.08
COc1ccc(-c2cccc(NC(=O)c3cccs3)c2)cc1CN1CCCN(C)CC1 | 0.38 | 0.37 | -1.25

Compound | inhibition [1] [%] | inhibition [2] [%] | inhibition [3] [%]
CN(C)CCC1CCN(CCS(=O)(=O)c2cccc(Nc3ccc(-c4cccc(F)c4)cn3)c2)CC1 | -0.27 | 3.28 | 3.78
Cc1c(C)c2c(c(C)c1O)CC[C@](C)(C(=O)N1CCC(CCN3CCC(c4c[nH]c5ccccc45)CC3)CC1)O2 | 0.17 | -1.76 | -0.6
Oc1cc2c(cc1CN1CCN(Cc3ccc(Cl)s3)CC1)CCC2 | 2.02 | 4.66 | 1.82
C=CCN1C(=O)C(=Cc2cc(Br)ccc2O)SC1=Nc1ccccc1 | 8.65 | 6.8 | 14.5
Cc1ccccc1C(O)CNc1ccnc(Nc2cccc(C#N)c2)n1 (centres undefined) | 3.5 | 4.38 | 0.24
COc1ccc(Nc2nccc(N3CCC(NC(=O)Nc4ccc5c(c4)OCO5)C3)n2)cc1 (centres undefined) | 0.18 | 1.7 | 1.21
CCC(C)NC(=O)Cn1c2ncccc2c(=O)n1-c1ccc(C)cc1 (centres undefined) | 5.25 | 4.88 | 0.04
CCC(C)c1ccc(-n2c(Nc3ccccc3)nc3cc(S(N)(=O)=O)ccc32)cc1 (centres undefined) | 12.3 | 6.89 | 5.77
CC(C)CCCC(C)(C)NC[C@@H](O)[C@H](Cc1ccccc1)NC(=O)c1cc(NC(C)C)cc(N2CCCCS2(=O)=O)c1F | 7.51 | 5.83 | 7.87
CCOC(=O)c1ccc(N2CCN(CCCNC(=O)/C(=C/C=C/c3cc4cc(Cl)c(Cl)cc4[nH]3)OC)CC2)cc1 | 2.48 | 3.47 | 0.57
CC(C)c1ccc(NC(=O)Nc2ccc(Cn3ncc(N4CCCNCC4)c(Cl)c3=O)cc2)cc1 | 1.52 | 1.29 | -0.56
Cc1cccc2nc(-c3cccc(-c4cccc(NC(=O)c5ccc(C(N)=O)cc5)c4)c3)[nH]c12 | 0.33 | 1.11 | 1.3
O=C(Nc1cccc(OC2CCN(Cc3ccccc3)CC2)c1)c1ccc(Cl)c(Cl)c1 | 3.35 | 1.85 | 3.44
Cc1c(C)c2c(c(C)c1O)CCC(C)(CCC(=O)O)O2 (centres undefined) | 0.86 | 2.15 | 1.82
CCNC(=O)N[C@@H]1CN[C@@H](C#Cc2cc3c(Nc4ccc(OCc5cccc(F)c5)c(Cl)c4)ncnc3s2)C1 | -0.84 | -1.15 | -0.46
COCCOc1nc(N)nc2ncc(Cc3cc(OC)ccc3OC)c(C)c12 | 0.79 | 0.23 | -1.06
CC1CCN(C(=O)CSc2nc(-c3ccc(C(C)C)cc3)no2)CC1 | 7.2 | 9.21 | 6.14
COc1ccc(-c2nc3c(NCc4ccccc4)nccc3[nH]2)c(OC)c1 | 4.06 | 4.06 | 2.67
O=C(Nc1ccc(Cl)c(Cl)c1)Nc1ccc2c(c1)CCNCC2 | -0.33 | 0.96 | 0.79
CCc1nc2nc(C)cc(Nc3ccc4c(c3)OCCO4)n2n1 | 2.89 | 4.78 | -3.9
O=C(c1cccc(-c2noc(C(F)(F)F)n2)c1)N1CCN(C(=O)c2ccc3cc[nH]c3c2)CC1 | -0.84 | -0.23 | -1.68
CCCC(=O)NC(c1cccs1)c1cc(Cl)c2cccnc2c1O (centres undefined) | 0.53 | 1.83 | -0.61
FC(F)(F)c1ccc2[nH]ccc(=NN=Cc3ccc(Cl)cc3)c2c1 | 3.42 | 3.11 | 2.9
